# Laboratory results: publication PMC11062922 (Nature Chemical Biology, 2023)
# Where two headings read alike, the source gives them in different places.
# How the values were obtained:
# Set-up in all cases: species or system human, MV4-11 + K-562 + COLO205 + SK-N-BE2 + OVCAR-8
# [1] = test system: FLT3; details: read-out: apparent Kd, n = 1
# [2] = test system: MYLK3; details: read-out: apparent Kd, n = 1
# [3] = test system: PRKD2; details: read-out: apparent Kd, n = 1
# [4] = test system: PRKD3; details: read-out: apparent Kd, n = 1
# [5] = test system: FER; details: read-out: apparent Kd, n = 1
# [6] = test system: LATS1; details: read-out: apparent Kd, compound concentrations: 100 nM and 1000 nM (sheet 'Samples'), n = 1
# [7] = test system: MARK4; details: read-out: apparent Kd, n = 1
# [8] = test system: PIP4K2C; details: read-out: apparent Kd, n = 1
# [9] = test system: PLK4; details: read-out: apparent Kd, n = 1
# [10] = test system: PRKAA1; details: read-out: apparent Kd, n = 1
# [11] = test system: PRKCD; details: read-out: apparent Kd, n = 1
# [12] = test system: PRKCQ; details: read-out: apparent Kd, n = 1
# [13] = test system: PTK2B; details: read-out: apparent Kd, n = 1
# [14] = test system: PTK2; details: read-out: apparent Kd, n = 1
# [15] = test system: RPS6KA6; details: read-out: apparent Kd, n = 1
# [16] = test system: STK10; details: read-out: apparent Kd, n = 1
# [17] = test system: CDKL5; details: read-out: apparent Kd, compound concentrations: 100 nM and 1000 nM (sheet 'Samples'), n = 1
# [18] = test system: DYRK1A; details: read-out: apparent Kd, compound concentrations: 100 nM and 1000 nM (sheet 'Samples'), n = 1
# [19] = test system: CDK7; details: read-out: apparent Kd, n = 1
# [20] = test system: ERCC2; details: read-out: apparent Kd, n = 1
# [21] = compound concentrations:100 nM and 1000 nM (sheet 'Samples')
smiles,measurement,setting,value
Cc1cccc(Nc2nc(N[C@H]3CCNC3)ncc2C(N)=O)c1.Cl [GSK2197149A],potency estimated from few doses,[1]; [21],1070 nM
same,potency estimated from few doses,[2]; [21],2040 nM
same,potency estimated from few doses,[3]; [21],1170 nM
same,potency estimated from few doses,[4]; [21],1890 nM
O=C(O)C(F)(F)F.O=C(O)C(F)(F)F.O=c1[nH]ccc2nc(N[C@@H]3CCCNC3)nc(Nc3ccc(S(=O)(=O)N4CCOCC4)cc3)c12.O=c1[nH]ccc2nc(N[C@@H]3CCCNC3)nc(Nc3ccc(S(=O)(=O)N4CCOCC4)cc3)c12 [GSK2177277A],potency estimated from few doses,"[5]; compound concentrations: 100 nM and 1000 nM (sheet 'Samples'), CATDS: 8.2739447120601401E-3",507 nM
same,potency estimated from few doses,"[1]; compound concentrations: 100 nM and 1000 nM (sheet 'Samples'), CATDS: 9.0751024069003396E-3",370 nM
same,potency estimated from few doses,[6]; CATDS: 1.48300039917603E-2,99 nM
same,potency estimated from few doses,"[7]; compound concentrations: 100 nM and 1000 nM (sheet 'Samples'), CATDS: 1.7623267984443299E-2",68 nM
same,potency estimated from few doses,"[2]; compound concentrations: 100 nM and 1000 nM (sheet 'Samples'), CATDS: 7.6821350503620796E-3",670 nM
same,potency estimated from few doses,"[8]; compound concentrations: 100 nM and 1000 nM (sheet 'Samples'), CATDS: 6.0874593504341903E-3",2140 nM
same,potency estimated from few doses,"[9]; compound concentrations: 100 nM and 1000 nM (sheet 'Samples'), CATDS: 9.3439650172966598E-3",337 nM
same,potency estimated from few doses,"[10]; compound concentrations: 100 nM and 1000 nM (sheet 'Samples'), CATDS: 9.2771532951669705E-3",345 nM
same,potency estimated from few doses,"[11]; compound concentrations: 100 nM and 1000 nM (sheet 'Samples'), CATDS: 1.08121865447726E-2",219 nM
same,potency estimated from few doses,"[12]; compound concentrations: 100 nM and 1000 nM (sheet 'Samples'), CATDS: 6.3096913927369299E-3",1710 nM
same,potency estimated from few doses,"[3]; compound concentrations: 100 nM and 1000 nM (sheet 'Samples'), CATDS: 1.40829388038229E-2",112 nM
same,potency estimated from few doses,"[4]; compound concentrations: 100 nM and 1000 nM (sheet 'Samples'), CATDS: 1.7898299297347601E-2",65.9 nM
same,potency estimated from few doses,"[13]; compound concentrations: 100 nM and 1000 nM (sheet 'Samples'), CATDS: 2.4807788404782798E-2",35.2 nM
same,potency estimated from few doses,"[14]; compound concentrations: 100 nM and 1000 nM (sheet 'Samples'), CATDS: 7.5985318000446602E-3",700 nM
same,potency estimated from few doses,"[15]; compound concentrations: 100 nM and 1000 nM (sheet 'Samples'), CATDS: 8.3254992837084908E-3",496 nM
same,potency estimated from few doses,"[16]; compound concentrations: 100 nM and 1000 nM (sheet 'Samples'), CATDS: 9.0871108796095092E-3",369 nM
CN(C)CCNC(=O)Nc1ccc(N(C)c2ccnc(Nc3ccc(CS(C)(=O)=O)cc3)n2)cc1.Cl [GW830900A],potency estimated from few doses,[1]; [21],39.9 nM
same,potency estimated from few doses,[8]; [21],1840 nM
COc1cc(Nc2nccc(-c3cnn4ncccc34)n2)cc(OC)c1 [GW801372X],potency estimated from few doses,[17]; CATDS: 4.3388944669180397E-2,141 nM
same,potency estimated from few doses,[18]; CATDS: 3.9916528669642001E-2,170 nM
same,potency estimated from few doses,"[1]; compound concentrations: 100 nM and 1000 nM (sheet 'Samples'), CATDS: 0.110722345436643",22.4 nM
same,potency estimated from few doses,"[8]; compound concentrations: 100 nM and 1000 nM (sheet 'Samples'), CATDS: 2.38914066508359E-2",648 nM
same,potency estimated from few doses,"[14]; compound concentrations: 100 nM and 1000 nM (sheet 'Samples'), CATDS: 2.4454982719063802E-2",604 nM
c1cnn2ncc(-c3ccnc(Nc4ccc5c(c4)OCCO5)n3)c2c1 [GW806290X],potency estimated from few doses,[17]; CATDS: 7.1122593361459902E-2,94.8 nM
same,potency estimated from few doses,[18]; CATDS: 2.4296257212368499E-2,1020 nM
same,potency estimated from few doses,"[1]; compound concentrations: 100 nM and 1000 nM (sheet 'Samples'), CATDS: 9.3011022280108296E-2",61.9 nM
same,potency estimated from few doses,"[2]; compound concentrations: 100 nM and 1000 nM (sheet 'Samples'), CATDS: 2.0905091895042499E-2",1690 nM
same,potency estimated from few doses,"[8]; compound concentrations: 100 nM and 1000 nM (sheet 'Samples'), CATDS: 7.0230989511161995E-2",96.8 nM
same,potency estimated from few doses,"[11]; compound concentrations: 100 nM and 1000 nM (sheet 'Samples'), CATDS: 2.1059848271292699E-2",1650 nM
CC(=O)N[C@@H](Cc1ccc(OP(=O)(O)O)cc1)C(=O)N[C@H]1CCC(=O)N2CCC[C@@H](C(=O)NCc3ccc(Cl)cc3)N2C1=O [RO0325308-000],potency estimated from few doses,[19]; [21],49.9 nM
same,potency estimated from few doses,[20]; [21],39.4 nM
same,potency estimated from few doses,[5]; [21],59.5 nM
same,potency estimated from few doses,[8]; [21],1270 nM
same,potency estimated from few doses,[9]; [21],637 nM
same,potency estimated from few doses,[10]; [21],801 nM
same,potency estimated from few doses,[12]; [21],785 nM
same,potency estimated from few doses,[13]; [21],367 nM
same,potency estimated from few doses,[14]; [21],652 nM
same,potency estimated from few doses,[15]; [21],620 nM
COc1cc[nH]c1/C=C1\C(=O)Nc2ccc(F)c(C#CC3(O)CCNCC3)c21.Cl [RO0282986-001],potency estimated from few doses,"[19]; compound concentrations: 100 nM and 1000 nM (sheet 'Samples'), CATDS: 1.0726954600141701E-2",1020 nM
same,potency estimated from few doses,[17]; CATDS: 0.34989836845243499,2.99 nM
same,potency estimated from few doses,"[20]; compound concentrations: 100 nM and 1000 nM (sheet 'Samples'), CATDS: 1.0235233347988201E-2",1210 nM
same,potency estimated from few doses,"[1]; compound concentrations: 100 nM and 1000 nM (sheet 'Samples'), CATDS: 4.9574860121956603E-2",43.6 nM
same,potency estimated from few doses,[6]; CATDS: 3.7276023026690398E-2,68.4 nM
same,potency estimated from few doses,"[7]; compound concentrations: 100 nM and 1000 nM (sheet 'Samples'), CATDS: 1.45077611109678E-2",429 nM
same,potency estimated from few doses,"[2]; compound concentrations: 100 nM and 1000 nM (sheet 'Samples'), CATDS: 1.54633184822493E-2",368 nM
same,potency estimated from few doses,"[10]; compound concentrations: 100 nM and 1000 nM (sheet 'Samples'), CATDS: 1.18517634082691E-2",741 nM
same,potency estimated from few doses,"[11]; compound concentrations: 100 nM and 1000 nM (sheet 'Samples'), CATDS: 1.2203659987841E-2",680 nM
same,potency estimated from few doses,"[3]; compound concentrations: 100 nM and 1000 nM (sheet 'Samples'), CATDS: 2.5801010504162801E-2",129 nM
same,potency estimated from few doses,"[4]; compound concentrations: 100 nM and 1000 nM (sheet 'Samples'), CATDS: 3.6312689079161402E-2",71.4 nM
same,potency estimated from few doses,"[15]; compound concentrations: 100 nM and 1000 nM (sheet 'Samples'), CATDS: 1.2829138267775601E-2",590 nM
O=C(O)C(F)(F)F.O=c1[nH]ccc2nc(N[C@@H]3CCNC3)nc(Nc3cc(Cl)cc(Cl)c3)c12 [GSK2188764A],potency estimated from few doses,[7]; [21],122 nM
same,potency estimated from few doses,[2]; [21],184 nM
same,potency estimated from few doses,[10]; [21],799 nM
same,potency estimated from few doses,[11]; [21],222 nM
same,potency estimated from few doses,[12]; [21],2080 nM
same,potency estimated from few doses,[3]; [21],1300 nM
same,potency estimated from few doses,[4]; [21],1470 nM
same,potency estimated from few doses,[13]; [21],46.7 nM
same,potency estimated from few doses,[15]; [21],618 nM
same,potency estimated from few doses,[16]; [21],992 nM
